Screens deposited in PubChem by National Center for Advancing Translational Sciences (NCATS).
ELG1 genotox: genotoxicity induction in ELG1-luciferase HEK293T cells; AID 504466; 330,000 compounds, 1.3% hits; Potency, µM (titrated, usually from 46 µM), without a hit: at the top dose activity change, positive = activation, most hits filed as activators; HEK293T ELG1-luciferase reporter, luminescence, 16 h; also: % of control where 0% means no effect; nearly all actives have a fitted effect of over 60% in size
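Cells (2,000/well) expressing the ELG1-luciferase fusion are dosed by pin tool and kept 16 hr at 37 °C, 5% CO2. Signal comes from ONE-Glo luciferase reagent after 30 min at room temperature.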
FLuc modulator: inhibits or activates purified firefly luciferase, miR-21 counter-screen. purified FLuc, Km substrates, luminescence inhibition. 360,000 compounds, 6.9% hits. Potency, µM (top dose mostly 57.5 µM), without a hit: at the highest dose activity change, negative = inhibition, most hits filed as inhibitors;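 also: plate controls were vehicle for no effect and reference inhibitor for full effect; nearly all actives have a fitted effect of over 55% in size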
Target sequence (P08659 whole entry, looked up): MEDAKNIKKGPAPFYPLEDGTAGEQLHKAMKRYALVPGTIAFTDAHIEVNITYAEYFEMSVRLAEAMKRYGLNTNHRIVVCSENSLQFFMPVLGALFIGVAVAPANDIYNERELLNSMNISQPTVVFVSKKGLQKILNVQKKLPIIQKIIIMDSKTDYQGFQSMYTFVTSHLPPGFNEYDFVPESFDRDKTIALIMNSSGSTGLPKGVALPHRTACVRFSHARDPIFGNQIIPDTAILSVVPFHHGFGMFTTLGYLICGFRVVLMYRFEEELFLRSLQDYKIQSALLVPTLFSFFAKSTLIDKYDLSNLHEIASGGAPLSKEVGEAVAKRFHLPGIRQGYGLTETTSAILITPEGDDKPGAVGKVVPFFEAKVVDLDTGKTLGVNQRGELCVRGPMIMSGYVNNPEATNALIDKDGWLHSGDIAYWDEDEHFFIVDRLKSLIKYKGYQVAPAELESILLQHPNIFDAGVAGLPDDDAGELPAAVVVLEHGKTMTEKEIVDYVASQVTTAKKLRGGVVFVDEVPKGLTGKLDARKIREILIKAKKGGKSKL
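Purified P. pyralis luciferase, 10 nM final, with Km-level 10 uM D-luciferin and 10 uM ATP in 50 mM Tris acetate pH 7.5, 10 mM Mg acetate, 0.01% Tween-20, 0.05% BSA; 6-point qHTS titration about 60 µM downward; luminescence read.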
Rab9 promoter act: activates the Rab9 promoter; Huh7 Rab9 promoter-luciferase reporter, luminescence, 24 h; Potency, µM (top dose mostly 9.22 µM), inactives show at the highest dose activation, negative = inhibition, actives largely listed as activators; 320,000 compounds, 2.8% hits; also: % of control where 0% means no effect; nearly all actives have a fitted effect of over 60% in size
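Using Huh7 cells stably transfected with Rab9 promoter–luciferase, compounds were incubated 24 h at 37 °C, 5% CO2; luciferase luminescence was read 10 min after reagent addition.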
NPC1 promoter act: activates the NPC1 promoter; Huh7 NPC1 promoter luciferase reporter, 24 h; Potency, µM (titrated, usually from 9.22 µM), inactives show at the top dose activation, hits mostly activators; 320,000 compounds, 2.4% hits; AID 485313; also: % of control where 0% means no effect; nearly all actives have a fitted effect of over 60% in size
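Luminescence from an NPC1 promoter-driven luciferase reporter in stably transfected Huh7 cells was measured after 24 h compound treatment at 37 °C, followed by 10 min ambient incubation with luciferase detection reagent.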
SMN2 splice enh: increases expression of the SMN2 splice variant; Potency, µM (series often up to 46.1 µM), inactives show at the highest dose activity change, positive = activation, most hits filed as activators; HEK293 SMN2-luciferase splicing reporter, luminescence, 30-36 h; 210,000 compounds, 2.8% hits; also: % of control where 0% means no effect; nearly all actives have a fitted effect of over 55% in size
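HEK293 cells carry an SMN2 minigene-luciferase reporter in which exon 7 inclusion puts luciferase in frame. Cells were seeded at 2000 cells/well, attached for 10-12 hours, then exposed to compounds for 30-36 hours at 37C before ONE-Glo luminescence.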
uPA generation: blocks generation of uPA at the cell surface; cell surface uPA generation assay, qHTS; Potency, µM (doses to about 38.3 µM), without a hit: at the highest dose activity change, negative = inhibition, most hits filed as inhibitors; 330,000 compounds, 0.31% hits; AID 540303; active = well fitted inhibition curve with a large enough effect; inconclusive = small, poorly fitted or top-dose-only effect; inactive = no such curve, though single readings can be large or run the other way; tested in mouse RAW 264.7 cells; also: % is scaled to controls: 0 for no effect and ±100 for the full control effect; nearly all actives have a fitted effect of over 55% in size
Starred values were filed as active, the others as inactive; ? = inconclusive; / = no result shown; [ ] = remark or other dose. A selection: hits, their analogues and other compounds. The true share with any hit is near 7.3%. Unless noted, calls follow the shape of the dose curve; as a rule, active = well fitted curve in the direction sought with a large enough effect; inconclusive = small, poorly fitted or top-dose-only effect, or another doubt; inactive = no such curve, though single readings can be large; an effect the other way counts as inactive or inconclusive. Potency is read from the fitted curve at half-maximal effect.

SMILES | ELG1 genotox | FLuc modulator | Rab9 promoter act | NPC1 promoter act | SMN2 splice enh | uPA generation
Cn1sc(NC(=O)c2ccccc2Cl)nc1=O | 4% | 19µM* | -1% | -8% | ? | -4%
C[C@@H]1OC(Nc2ccc(N=Nc3ccccc3)cc2)[C@H](O)[C@H](O)[C@H]1O (some centres undefined) | 11% | 24µM* | ? | ? | / | 8%
Cc1ccc(C(=O)CCC(=O)N2CCN(C(=O)c3ccco3)CC2)cc1 | -1% | -4% | 1% | -1% | 7% | 0%
COC(=O)c1ccc(OCC2c3cc(OC)c(OC)cc3CCN2C(=O)COc2ccc(Cl)cc2)cc1 (centres undefined) | / | -2% | / | / | / | /
Cc1cc(C)n(CC(O)Cn2ccc3ccccc32)n1 (centres undefined) | -1% | 2% | 0% | 2% | 0% | /
O=C(NCCc1ccccc1)c1cc2ccccc2oc1=O | 0% | ? | 8% | ? | / | 15%
COc1ccc(/C=C2\SC(=S)N(CCC(=O)Nc3cccc(O)c3)C2=O)cc1 | ? | ? | -6% | 17% | / | 1%
Cc1nc(C)c(-c2csc(Nc3ccc(C(=O)O)c(O)c3)n2)s1 | -4% | 12µM* | 4% | -2% | / | -3%
COc1ccc(-c2nnc(-c3ccccc3O)o2)cc1 | ? | 2.4µM* | ? | ? | / | 7%
COC(=O)N1C(=O)[C@@](c2ccccc2)(C2CCCC2)N1C(=O)OC | 15% | 0% | -2% | -8% | / | 7.1µM*
COc1ccc(/C(C)=N/Nc2cccc(C(=O)O)c2)cc1OC | 5.2µM* | 3.8µM* | 1.1µM* | 1µM* | 10µM* | -7%
Cc1cccc(C(=O)OCC(=O)c2ccc3c(c2)OCO3)c1O | 2.6µM* | 0.38µM* | 1.4µM* | 0.45µM* | / | ?
Cc1ccc(-c2nnc(NC(=O)C3=COCCO3)o2)c(C)c1 | 8% | 15µM* | 11% | 19% | / | -3%
CCCn1c(CN2CCN(c3ccc(OC)cc3)CC2)nc2c1c(=O)[nH]c(=O)n2C | / | 1% | / | / | -9% | /
CC(/C=N\NC(=O)c1ccc(C)nc1)=C\c1ccccc1 | 2% | 8.5µM* | -3% | 3% | 7% | -3%
CCc1cc2cc(C(=O)N3CCN(Cc4ccccc4)CC3)sc2s1 | / | 17µM* | / | / | -20% | 3%
O=C(O)CCN1C(=O)/C(=C\c2ccncc2)SC1=S | 8% | -16% | -2% | -7% | -5% | 4%
O=C(NNc1c2ccccc2nc2ccccc12)c1ccccc1O | -7% | ? | -2% | 5% | -15% | 3%
COc1ccccc1NC(=O)Nc1ccccc1C(N)=O | 3% | -18% | 1% | 5% | -1% | -5%
COc1ccc(NC(=O)Nc2nnc(N3CCC(C)CC3)s2)cc1OC | 5% | ? | -3% | -1% | -11% | 2%
COc1cccc(C(=O)Nc2ccc(C(=O)OCc3cc(=O)n4cc(C)sc4n3)cc2)c1 | / | -13% | / | / | / | /
CSCCC1NC(=O)N(CC(=O)Nc2ccc(N3CCCCC3)cc2)C1=O (centres undefined) | 1% | 12µM* | -6% | 11% | -9% | 6%
C/C(=N\NC(=O)c1cc(-c2ccncc2)nc2ccccc12)c1ccc(OC(F)F)cc1 | -5% | ? | -1% | -2% | -10% | -8%
O=C(O)c1cccc(Nc2nc(Nc3ccccc3)nc(N3CCCC3)n2)c1 | -9% | ? | ? | 3.2µM* | 4% | 5%
CCOC(=O)CNC(=O)c1ccc(SCC)cc1 | ? | 19µM* | ? | ? | / | -7%
SMILES | ELG1 genotox | FLuc modulator | Rab9 promoter act | NPC1 promoter act | SMN2 splice enh | uPA generation
CC(C(=O)NCc1ccco1)n1cc([N+](=O)[O-])cn1 (centres undefined) | 1% | -1% | 0% | -1% | -7% | 0%
COC(C)=O | / | / | / | / | -4% | /
O=C(CSc1nnc(-c2cccs2)n1Cc1ccco1)Nc1ccc2c(c1)OCO2 | -5% | 1% | -2% | -1% | -20% | 5%
Cc1ccc(NS(=O)(=O)c2ccc3c(c2)NC(=O)CCS3)cc1C | -10% | -1% | -1% | -5% | / | 3%
CCOC(=O)C1CCN(C(=O)c2nn(-c3ccc(OC)cc3)c(=O)c3c2c2ccccc2n3C)CC1 | / | 2% | / | / | -3% | /
O=c1oc(-c2cccs2)nc2sc3c(c12)CCCC3 | 1% | 2.4µM* | 4% | 15% | ? | 1%
CCCC(=O)Nc1ccc2oc(-c3cncc(Br)c3)nc2c1 | 9.2µM* | ? | 1.3µM* | 1.6µM* | 4.5µM* | -5%
CSC(=S)N/N=C/c1ccc(N(C)C)cc1 | ? | 2.7µM* | 23% | 11% | 28% | 1%
CCS(=O)(=O)N1CCN(c2nc(-c3ccccc3)cs2)CC1 | ? | 19µM* | 20% | 21% | 20% | /
Cc1ccc(S(=O)(=O)Nc2ccccc2C(=O)Nc2nc(-c3ccc(F)cc3)cs2)cc1 | -2% | ? | -20% | -12% | -49% | 13µM*
Cc1ccc(NC(=O)C2CCN(c3cc(C)nc4c(-c5ccc(Cl)cc5)c(C)nn34)CC2)c(C)c1 | / | -2% | / | / | -2% | /
Cc1nc2ccccn2c1C(=O)/C=C/c1cccc([N+](=O)[O-])c1 | -27% | -5% | -43% | -28% | -69% | ?
CCn1c(=O)c2cc(C(=O)Nc3cc(F)ccc3F)sc2c2ccccc21 | / | 1% | / | / | 7% | /
O=C(NNC(=O)c1ccccc1Cl)c1cccs1 | 7% | -15% | 22% | 15% | 28% | 6%
CCc1cc2c(=O)[nH]c(-c3ccccn3)nc2s1 | ? | 6µM* | ? | 4.5µM* | 10µM* | -7%
COc1ccc2c(c1)O[C@H](c1ccc3c(c1)OCO3)[C@@H](OC(=O)Nc1ccc(OC(F)F)cc1)C2=O | / | / | / | / | 8% | /
CCC(C)NC(=O)Cn1c(=O)n(-c2ccc(C)c(C)c2)c(=O)c2c(C)c(C(=O)N(CC)CC)sc21 (centres undefined) | / | -3% | / | / | / | /
Cc1nonc1C(=O)N/N=C/c1ccncc1 | 1% | ? | -13% | -1% | -5% | -5%
CCC(=O)Nc1nc2ccc(S(C)(=O)=O)cc2s1 | 7% | -6% | 15% | -1% | 35% | 0%
CC(=O)C1CCCN(C(=O)c2ccc3oc(CCc4ccccc4)nc3c2)C1 (centres undefined) | ? | ? | 2.5µM* | ? | / | -12%
Oc1c(Br)cc(Br)cc1CN(Cc1cc(Br)cc(Br)c1O)C1CCCCC1 | / | / | / | / | -5%[9.22 µM] | /
COc1ccc(-c2csc(CCn3nc(C)cc3C)n2)cc1 | -3% | ? | 9% | 2% | -28% | -3%
S=C(Nc1ccccc1)Nc1nccs1 | 8% | 15µM* | ? | 2.5µM* | ? | 3%
CCc1cc2c(=O)c(-c3ccc4c(c3)OCCO4)coc2c(CN2CCCCC2C)c1O (centres undefined) | 12% | 6.7µM* | 21% | 7% | / | -8%
Cc1ccc(C(=O)Nc2ccc(C)c(S(=O)(=O)Nc3ccccc3Cl)c2)s1 | -3% | ? | -3% | 3% | -52% | -3%
O=C(CNC(=O)c1ccccc1F)OCc1cc(=O)n2nc(C3CC3)sc2n1 | / | -5% | / | / | / | /
